PubChem BioAssay (Tox21)
Inconclusive results are not listed. Activity calls are given as the source filed them. Unless noted, calls follow the shape of the dose curve; as a rule, active = well fitted curve in the direction sought with a large enough effect in the repeat runs; inconclusive = weak or mixed curves; inactive = no such curve, though single readings can be large; an effect the other way counts as inactive or inconclusive.

Legend:
[1] = qHTS assay to identify small molecule antagonists of the estrogen related receptor (ERR) signaling pathway from Tox21 library - cell viability counter screen (AID 1224834); also: nearly all actives have a fitted effect of over 30% in size; also: potency is read from the fitted curve at half-maximal effect
Method in brief: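 ERR cells, 2,000/well; 6 h settle at 37 C/5% CO2; pin-tool compound transfer in DMSO; 17.5 h at 37 C; CellTiter-Fluor, 30 min; fluorescence intensity.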

[2] = biological target: Luciferin 4-monooxygenase (Photinus pyralis) (UniProt P08659); assay: qHTS assay to identify small molecule inhibitors of firefly luciferase (AID 1224835); also: nearly all actives have a fitted effect of over 25% in size; also: potency is read from the fitted curve at half-maximal effect
Method in brief: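 Biochemical qHTS: compounds run as interplate titrations against purified firefly enzyme, with D-luciferin and ATP each at its KM concentration. Light output recorded by CCD imaging.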

[3] = qHTS assay to identify small molecule agonists of the constitutive androstane receptor (CAR) signaling pathway - cell viability counter screen (AID 1224836); also: nearly all actives have a fitted effect of over 45% in size; also: potency is read from the fitted curve at half-maximal effect
Method in brief: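 Double-stable HepG2 hepatoma cells (hCAR plus CYP2B6-2.2kb) are treated for 23 h at 37 C with test compounds in 15-point concentration series. PK11195 at 0.75 uM final is co-added. Cell viability is quantified by CellTiter-Fluor.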

[4] = qHTS assay to identify small molecule antagonists of the constitutive androstane receptor (CAR) signaling pathway - cell viability counter screen (AID 1224837); also: nearly all actives have a fitted effect of over 45% in size; also: potency is read from the fitted curve at half-maximal effect
Method in brief: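 Viability was measured with CellTiter-Fluor in a HepG2 line carrying stably transfected hCAR and a CYP2B6-2.2kb construct. Cells were exposed for 23 hr at 37 C to 15 compound concentrations with 50 nM CITCO as agonist.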

[5] = biological target: Nuclear receptor subfamily 1 group I member 3 (Homo sapiens) (UniProt Q14994); assay: qHTS assay to identify small molecule antagonists of the constitutive androstane receptor (CAR) signaling pathway (AID 1224838);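 also: HepG2 cells stably expressing hCAR with CYP2B6 luciferase reporter stimulated by CITCO; nearly all actives have a fitted effect of over 40% in size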; also: potency is read from the fitted curve at half-maximal effect
Method in brief: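 Antagonist mode used CITCO at a final 50 nM to activate CAR in human hepatoma HepG2 cells carrying stable hCAR and a 2.2 kb CYP2B6 promoter-luciferase construct. Compounds were tested at 15 concentrations over 24 h, with luminescence as the end point.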

[6] = biological target: Nuclear receptor subfamily 1 group I member 3 (Homo sapiens) (UniProt Q14994); assay: qHTS assay to identify small molecule agonists of the constitutive androstane receptor (CAR) signaling pathway (AID 1224839); also: nearly all actives have a fitted effect of over 15% in size; also: potency is read from the fitted curve at half-maximal effect
Method in brief: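 Readout: firefly luciferase luminescence via ONE-Glo. System: HepG2 double-stable for hCAR and CYP2B6-2.2kb. Conditions: 15-point compound titration, PK11195 at 0.75 uM final, 24 h incubation.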

[7] = biological target: Thyrotropin receptor (Homo sapiens) (UniProt P16473); assay: qHTS assay to identify small molecule agonists of the thyroid stimulating hormone receptor (TSHR) signaling pathway (AID 1224843; calls by dose curve; also: nearly all actives have a fitted effect of over 45% in size)
Method in brief: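 Agonist-mode screen: TSHR HEK293 cells received test chemicals for half an hour at room temperature, then HTRF cAMP detection reagents for one hour prior to fluorescence measurement. Each chemical ran as a 15-concentration series, triplicated.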

[8] = qHTS assay to identify small molecule agonists of the hypoxia (HIF-1) signaling pathway - cell viability counter screen (AID 1224844; calls by dose curve; also: nearly all actives have a fitted effect of over 50% in size)
Method in brief: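 Cytotoxicity was measured in parallel with the HRE-driven beta-lactamase readout: after 17 hrs of compound exposure at 37C, HRE-bla ME-180 cells received CellTiter-Glo and luminescence was recorded 30 min later.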

[9] = qHTS assay to identify small molecule agonists of H2AX (AID 1224845; active = well fitted activation curve with a large enough effect in the signal ratio in the repeat runs, not every such curve was filed as active; the % refers to the signal ratio; also: potency is read from the fitted curve at half-maximal effect)
Method in brief: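 Wild-type CHO-K1 cells, plated overnight, exposed 3hr at 37C to 15 concentrations (0.76% DMSO final). Lysed, then HTRF anti-pH2AX (S139) cryptate and anti-H2AX-d2 antibodies, 24 hr room temperature; 665/620 nm emission read.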

[10] = qHTS assay to identify small molecule agonists of the hypoxia (HIF-1) signaling pathway (AID 1224846; active = well fitted activation curve with a large enough effect in the signal ratio in the repeat runs, not every such curve was filed as active; the % refers to the signal ratio)
Method in brief: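 Compounds from the Tox21 10K library, dissolved in DMSO, are tested for induction of a hypoxia response element–controlled beta-lactamase reporter in ME-180 cells. Exposure lasts 17 hrs at 37C after a 5 hr settling period, followed by CCF4-AM FRET substrate.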

[11] = qHTS RealTime-Glo MT Cell Viability Assay in HepG2 cells - 24 hour (AID 1224867); also: nearly all actives have a fitted effect of over 50% in size; also: potency is read from the fitted curve at half-maximal effect
Method in brief: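 Cell number in HepG2 cultures estimated from NanoLuc luminescence generated by metabolic reduction of a prosubstrate by living cells. The homogeneous, nonlytic format allowed repeated reads at 0, 8, 16, 24, 32 and 40 h of compound exposure.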

[12] = qHTS RealTime-Glo MT Cell Viability Assay in HEK293 cells - 32 hour (AID 1224868); also: nearly all actives have a fitted effect of over 50% in size; also: potency is read from the fitted curve at half-maximal effect
Method in brief: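 Homogeneous bioluminescent viability format in HEK293 cells (600 cells/well). Following 5 h at 37 C/5% CO2, 23 nL compound was pintooled; the signal was measured repeatedly during 40 h incubation.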

[13] = A CellTox Green Cytotoxicity Assay to monitor cytotoxicity in HEK293 cells - 0 hour (AID 1224869); also: nearly all actives have a fitted effect of over 50% in size
Method in brief: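 Cells (HEK293, 600/well) and dye reagent are dispensed together. After 5 h at 37 C, 23 nL compound is pinned in. Plates stay at 37 C for 40 h with fluorescence read at 0h, 8h, 16h, 24h, 32h and 40h.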

[14] = qHTS assay to identify small molecule antagonists of the estrogen related receptor signaling pathway with the pleiotropic PPARgamma coactivator (PGC) from Tox21 10K library - cell viability counter screen (AID 1224840; active = well fitted cell-killing curve with a large enough effect in the repeat runs, not every such curve was filed as active; also: nearly all actives have a fitted effect of over 40% in size; also: potency is read from the fitted curve at half-maximal effect)
Method in brief: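 Multiplexed viability counter screen in the PGC/ERR cell line: cells treated with DMSO-dissolved compounds for 17.5 hours at 37 C, then viability measured as CellTiter-Fluor fluorescence.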

[15] = qHTS assay to identify small molecule agonists of the estrogen related receptor signaling pathway with the pleiotropic PPARgamma coactivator (PGC) from Tox21 10K library (AID 1224842); also: nearly all actives have a fitted effect of over 15% in size
Method in brief: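 PGC/ERR reporter cell line, 2,000 cells per well, incubated 6 h at 37 C before 23 nL compound in DMSO was added. After 18 h at 37 C, One-Glo luminescence read following 30 min at room temperature.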

[16] = qHTS assay to identify small molecule agonists of H2AX - cell viability counter screen (AID 1224847; calls by dose curve; also: nearly all actives have a fitted effect of over 30% in size; also: potency is read from the fitted curve at half-maximal effect)
Method in brief: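 For this counter screen, overnight-attached CHO-K1 cells received test compounds (15 concentrations, 0.76% DMSO final); 3 hr later at 37C, CellTiter-Glo reagent was added and luminescence recorded after 30 min at room temperature.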

[17] = qHTS assay to identify small molecule antagonists of the estrogen related receptor (ERR) signaling pathway from Tox21 library (AID 1224848); also: nearly all actives have a fitted effect of over 50% in size
Method in brief: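 Quantitative high-throughput format: ERR reporter cells (2,000/well) pre-incubated 6 h, treated 18 h at 37 C with compounds in DMSO alongside positive and negative controls, then read by ONE-Glo luminescence.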

[18] = qHTS assay to identify small molecule agonists of the estrogen related receptor (ERR) signaling pathway from Tox21 library (AID 1224849; calls by dose curve; also: nearly all actives have a fitted effect of over 15% in size); details: ERR reporter cell line, ONE-Glo luciferase, 18 h; at 92.4 µM (top of the series) unless noted
Method in brief: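 Cells carrying the ERR reporter were plated and allowed to settle for 6 h, exposed to library compounds for 18 h at 37 C, then lysed with ONE-Glo and luminescence measured.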

[19] = qHTS assay to identify small molecule antagonists of the estrogen related receptor signaling pathway with the pleiotropic PPARgamma coactivator (PGC) from Tox21 10K library (AID 1224841; call rule not given here)
Method in brief: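 Steps: plate 2,000 PGC/ERR cells per well; incubate 6 h at 37 C with 5% CO2; transfer compounds from DMSO stocks by pin tool; incubate 18 h at 37 C; add One-Glo; measure luminescence 30 min later.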
% is scaled to controls: 0 for no effect and ±100 for the full control effect.

Thyrotropin receptor (Homo sapiens), sequence (P16473 whole entry, looked up): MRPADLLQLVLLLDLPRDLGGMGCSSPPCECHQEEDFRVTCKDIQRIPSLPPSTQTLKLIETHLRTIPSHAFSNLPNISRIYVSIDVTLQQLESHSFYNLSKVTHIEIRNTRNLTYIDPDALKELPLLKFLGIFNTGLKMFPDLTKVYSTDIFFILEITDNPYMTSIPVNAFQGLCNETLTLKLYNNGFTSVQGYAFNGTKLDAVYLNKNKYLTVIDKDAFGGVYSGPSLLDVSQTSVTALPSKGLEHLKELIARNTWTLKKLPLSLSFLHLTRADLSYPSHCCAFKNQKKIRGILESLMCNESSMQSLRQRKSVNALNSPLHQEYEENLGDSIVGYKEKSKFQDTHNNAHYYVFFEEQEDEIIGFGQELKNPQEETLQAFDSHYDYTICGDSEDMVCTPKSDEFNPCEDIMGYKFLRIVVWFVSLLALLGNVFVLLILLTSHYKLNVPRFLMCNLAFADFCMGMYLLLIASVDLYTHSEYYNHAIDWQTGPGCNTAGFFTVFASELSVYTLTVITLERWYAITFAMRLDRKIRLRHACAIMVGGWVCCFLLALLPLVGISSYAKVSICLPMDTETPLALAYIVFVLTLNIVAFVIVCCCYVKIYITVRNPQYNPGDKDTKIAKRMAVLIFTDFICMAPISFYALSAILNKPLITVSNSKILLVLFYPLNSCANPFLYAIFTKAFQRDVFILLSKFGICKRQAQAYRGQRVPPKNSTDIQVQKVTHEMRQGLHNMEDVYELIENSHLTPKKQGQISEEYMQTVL
Luciferin 4-monooxygenase (Photinus pyralis), sequence (P08659 whole entry, looked up): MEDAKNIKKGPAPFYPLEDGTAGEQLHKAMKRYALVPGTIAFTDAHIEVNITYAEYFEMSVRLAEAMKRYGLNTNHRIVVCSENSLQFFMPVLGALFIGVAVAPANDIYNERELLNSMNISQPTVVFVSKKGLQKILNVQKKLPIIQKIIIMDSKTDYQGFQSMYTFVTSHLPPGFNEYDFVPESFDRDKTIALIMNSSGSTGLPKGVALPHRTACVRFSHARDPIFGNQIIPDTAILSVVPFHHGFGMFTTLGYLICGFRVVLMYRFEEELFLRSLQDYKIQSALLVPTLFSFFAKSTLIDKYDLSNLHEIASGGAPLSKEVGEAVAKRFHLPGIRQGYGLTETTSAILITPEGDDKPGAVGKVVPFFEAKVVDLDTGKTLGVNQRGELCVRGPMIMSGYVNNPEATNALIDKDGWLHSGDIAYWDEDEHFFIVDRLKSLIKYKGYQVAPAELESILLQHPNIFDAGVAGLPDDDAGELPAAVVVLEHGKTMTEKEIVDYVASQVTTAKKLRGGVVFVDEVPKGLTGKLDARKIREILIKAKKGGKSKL
Nuclear receptor subfamily 1 group I member 3 (Homo sapiens), sequence (Q14994 whole entry, looked up): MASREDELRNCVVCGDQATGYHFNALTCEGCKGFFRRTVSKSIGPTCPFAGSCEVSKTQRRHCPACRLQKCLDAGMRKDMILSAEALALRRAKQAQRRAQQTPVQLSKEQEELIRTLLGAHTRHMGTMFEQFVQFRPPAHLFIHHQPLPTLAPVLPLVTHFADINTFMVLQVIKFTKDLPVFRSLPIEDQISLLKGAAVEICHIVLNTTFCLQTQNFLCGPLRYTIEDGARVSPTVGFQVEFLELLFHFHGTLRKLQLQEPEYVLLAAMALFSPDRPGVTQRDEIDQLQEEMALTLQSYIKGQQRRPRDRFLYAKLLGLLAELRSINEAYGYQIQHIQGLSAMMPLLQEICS

CCc1ccccc1
inactive: Potency [1] | Potency [2] | Potency [3] | Potency [4] | Potency [5] | Potency [6] | Potency [7] | Potency [8] | Potency [9] | outcome [10] | Potency [11] | Potency [12] | Potency [13]

Cc1[nH]cnc1CN1CCc2c(c3ccccc3n2C)C1=O
inactive: Potency [1] | Potency [2] | Potency [3] | Potency [4] | Potency [5] | Potency [6] | Potency [14] | Potency [15] | Potency [9] | Potency [16] | Potency [17] | activity change, positive = activation [18] -18.3% [at 42.5 µM] | Potency [11] | Potency [12] | Potency [13]

Cc1cc(C)c(N)cc1C
inactive: Potency [1] | Potency [2] | Potency [3] | Potency [4] | Potency [5] | Potency [6] | Potency [14] | Potency [8] | Potency [9] | outcome [10] | Potency [16] | Potency [11] | Potency [12] | Potency [13]

Cc1cc(C)cc(N)c1
inactive: Potency [1] | Potency [2] | Potency [3] | Potency [4] | Potency [5] | Potency [6] | Potency [14] | Potency [7] | Potency [9] | Potency [16] | Potency [11] | Potency [12] | Potency [13]

Nc1cccc2c1CN(C1CCC(=O)NC1=O)C2=O (centres undefined)
inactive: Potency [1] | Potency [2] | Potency [3] | Potency [4] | Potency [5] | Potency [6] | Potency [14] | Potency [8] | Potency [9] | Potency [16] | Potency [11] | Potency [12] | Potency [13]

CCC(=O)OC
inactive: Potency [1] | Potency [2] | Potency [3] | Potency [4] | Potency [5] | Potency [6] | Potency [14] | Potency [7] | Potency [8] | Potency [9] | Potency [16] | Potency [11] | Potency [12] | Potency [13]

C=C1C[C@@]23CC[C@H]4[C@@](C)(CCC[C@@]4(C)C(=O)O[C@@H]4O[C@H](CO)[C@@H](O)[C@H](O)[C@H]4O)[C@@H]2CC[C@]1(O[C@@H]1O[C@H](CO)[C@@H](O)[C@H](O[C@@H]2O[C@H](CO)[C@@H](O)[C@H](O)[C@H]2O)[C@H]1O[C@@H]1O[C@H](CO)[C@@H](O)[C@H](O)[C@H]1O)C3
inactive: Potency [1] | Potency [2] | Potency [3] | Potency [4] | Potency [5] | Potency [6] | Potency [19] | Potency [15] | Potency [7] | Potency [9] | outcome [10] | Potency [16] | Potency [17] | Potency [11] | Potency [12] | Potency [13]

O=C1CCCCCCCCCCOCCCCO1
inactive: Potency [1] | Potency [2] | Potency [3] | Potency [4] | Potency [5] | Potency [6] | Potency [8] | Potency [9] | outcome [10] | Potency [11] | Potency [12] | Potency [13]

CCN(CC)CCNC(=O)COc1ccc(OC)cc1
inactive: Potency [1] | Potency [2] | Potency [3] | Potency [4] | Potency [5] | Potency [6] | Potency [14] | Potency [9] | Potency [16] | Potency [11] | Potency [12] | Potency [13]

CO/N=C(/C(=O)N[C@@H]1C(=O)N2C(C(=O)O)=C(COC(N)=O)CS[C@H]12)c1ccco1
inactive: Potency [1] | Potency [2] | Potency [3] | Potency [4] | Potency [5] | Potency [6] | Potency [14] | Potency [7] | Potency [9] | outcome [10] | Potency [16] | Potency [11] | Potency [12] | Potency [13]

CN(C)CCN1C(=O)c2ccccc2N(C)c2ccccc21
active: Potency [6] 26.6 µM
inactive: Potency [1] | Potency [2] | Potency [3] | Potency [4] | Potency [5] | Potency [14] | Potency [7] | Potency [8] | Potency [9] | outcome [10] | Potency [16] | Potency [11] | Potency [12] | Potency [13]

CC(C)COCC(CN(Cc1ccccc1)c1ccccc1)N1CCCC1 (centres undefined)
active: Potency [1] 26.6 µM | Potency [3] 29.8 µM | Potency [4] 29.8 µM | Potency [5] 18.8 µM | Potency [14] 29.8 µM | Potency [9] 49.2 µM | Potency [16] 43.8 µM | Potency [11] 23.9 µM | Potency [12] 10.7 µM
inactive: Potency [2] | Potency [6] | Potency [13]

COC(=O)CCS
inactive: Potency [1] | Potency [2] | Potency [3] | Potency [4] | Potency [5] | Potency [6] | Potency [14] | Potency [7] | Potency [8] | Potency [9] | outcome [10] | Potency [16] | Potency [11] | Potency [12] | Potency [13]

CC(=O)OCC[N+](C)(C)C
inactive: Potency [1] | Potency [2] | Potency [3] | Potency [4] | Potency [5] | Potency [6] | Potency [14] | Potency [7] | Potency [9] | Potency [16] | Potency [11] | Potency [12] | Potency [13]

c1ccc2c(c1)CCc1ccccc1N2
active: Potency [2] 63.6 µM | Potency [6] 54.8 µM | Potency [16] 101 µM
inactive: Potency [1] | Potency [3] | Potency [4] | Potency [5] | Potency [14] | Potency [7] | Potency [9] | outcome [10] | Potency [11] | Potency [12] | Potency [13]

CCOC(=O)c1ccc(OCCN2C[C@H](O)[C@@H](O)[C@H](O)[C@H]2CO)cc1
inactive: Potency [1] | Potency [2] | Potency [3] | Potency [4] | Potency [5] | Potency [6] | Potency [14] | Potency [7] | Potency [8] | Potency [9] | outcome [10] | Potency [16] | Potency [11] | Potency [12] | Potency [13]

Cc1ccccc1S
inactive: Potency [1] | Potency [2] | Potency [3] | Potency [4] | Potency [5] | Potency [6] | Potency [14] | Potency [7] | Potency [9] | outcome [10] | Potency [16] | Potency [11] | Potency [12] | Potency [13]
